Laboratory results from PubChem BioAssay (EPA / NIEHS).
Results filed as inconclusive are left out. Some compounds were tested as several samples or in several runs, with calls that do not always agree. Active and inactive are the calls of the source. How the source made its calls: active means hit-call score of the fitted dose curve at least 0.9, where 1 is the maximum; inconclusive means response in the unintended direction; inactive means score below 0.9.

Legend:
[1] = ACEA_AR_agonist_AUC_viability: ACEA Biosciences xCELLigence Real-Time Cell Analysis on Androgen Receptor Agonism for Viability (AID 2283775);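 on AC50: viability read 80 hours after compound addition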
Procedure, shortened: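 Viability endpoint from xCELLigence impedance in 22Rv1 prostate cells at 80 h. Eight-point series, 100 uM maximum final.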

[2] = ACEA_AR_antagonist_AUC_viability: ACEA Biosciences xCELLigence Real-Time Cell Analysis on Androgen Receptor Antagonism for Viability (AID 2283776);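 further: 22Rv1 human prostate cancer cells growing on impedance electrode plates; area under impedance growth curve at 80 h after dosing as viability; hits lower the growth signal relative to DMSO meaning cytotoxicity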
Procedure, shortened: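 Real-time electrical impedance tracks 22Rv1 proliferation after continuous compound exposure (top 100 uM final, 1:4 steps, 8 concentrations). The 80 h area-under-curve serves as the cytotoxicity readout relative to DMSO.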

[3] = ACEA_ER_AUC_viability: ACEA Biosciences xCELLigence Real-Time Cell Analysis on Estrogen Receptor Agonism for Viability (AID 2283782);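 further: hit means loss of impedance signal meaning reduced cell growth or viability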
Procedure, shortened: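 Viability endpoint: reduced impedance area under the curve relative to DMSO, recorded by real-time electrode sensing over ~80 h of continuous exposure. Duplicate plates of T47D in hormone-depleted medium; eight concentrations, 1:4 dilutions, 100 uM maximum.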

[4] = test system: frog Estrogen Receptor (ESR2), gene 100174814; test: ATG_frER2_XSP1: Attagene TRANS-FACTORIAL Multi-Species (XSP1) HepG2 Assay for frog Estrogen Receptor (ESR2) (AID 2283774)
Description: ATG_XSP1_multi-species_TRANS is a cell-based, multiplexed assay created by modifying the existing Attagene TRANS-FACTORIAL system to include a panel of nuclear receptors from some or all the following species: human (Homo sapiens), mouse (Mus musculus), frog (Xenopus laevis), zebrafish (Danio rerio), chicken (Gallus gallus), and turtle (Chrysemys picta). The ECOTOX-FACTORIAL format uses HepG2, a human liver cell line, with measurements taken at 24 hours after chemical dosing in a 24-well plate. Xsp1 included 3 nM 6-alpha-fluorotestosterone to partially stimulate the androgen receptor.ATG_frER2_XSP1 is one of 29 assay components measured or calculated from the ATG_XSP1_multi-species_TRANS assay. It is designed to make measurements of mRNA induction, a form of inducible reporter, as detected with fluorescence intensity signals by Reverse transcription polymerase chain reaction (RT-PCR) and Capillary electrophoresis technology.The assay endpoint ATG_frER2_XSP1 was analyzed in the positive analysis fitting direction relative to DMSO as the negative control and baseline of activity. […] Furthermore, this assay endpoint can be referred to as a primary readout, because this assay has produced multiple assay endpoints where this one serves a reporter gene function. […]

[5] = test system: frog Estrogen Receptor (ESR1), gene 398734; test: ATG_frER1_XSP1: Attagene TRANS-FACTORIAL Multi-Species (XSP1) HepG2 Assay for frog Estrogen Receptor (ESR1) (AID 2283777)
Procedure, shortened: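 HepG2 cells transiently transfected with GAL4-UAS reporter units and frog ER–Gal4 chimera were dosed for 24 h with 3 nM 6-alpha-fluorotestosterone present. Reporter mRNA was measured by RT-PCR and capillary electrophoresis; gain of signal fitted versus DMSO.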

[6] = target: chicken Estrogen Receptor (ESR1), ESR1 (gene 396099) (UniProt P06212); test: ATG_chERa_XSP1: Attagene TRANS-FACTORIAL Multi-Species (XSP1) HepG2 Assay for chicken Estrogen Receptor (ESR1) (AID 2283779)
Sequence of chicken Estrogen Receptor (ESR1), ESR1 (gene 396099) (P06212 whole entry, looked up, the tested form may be a part): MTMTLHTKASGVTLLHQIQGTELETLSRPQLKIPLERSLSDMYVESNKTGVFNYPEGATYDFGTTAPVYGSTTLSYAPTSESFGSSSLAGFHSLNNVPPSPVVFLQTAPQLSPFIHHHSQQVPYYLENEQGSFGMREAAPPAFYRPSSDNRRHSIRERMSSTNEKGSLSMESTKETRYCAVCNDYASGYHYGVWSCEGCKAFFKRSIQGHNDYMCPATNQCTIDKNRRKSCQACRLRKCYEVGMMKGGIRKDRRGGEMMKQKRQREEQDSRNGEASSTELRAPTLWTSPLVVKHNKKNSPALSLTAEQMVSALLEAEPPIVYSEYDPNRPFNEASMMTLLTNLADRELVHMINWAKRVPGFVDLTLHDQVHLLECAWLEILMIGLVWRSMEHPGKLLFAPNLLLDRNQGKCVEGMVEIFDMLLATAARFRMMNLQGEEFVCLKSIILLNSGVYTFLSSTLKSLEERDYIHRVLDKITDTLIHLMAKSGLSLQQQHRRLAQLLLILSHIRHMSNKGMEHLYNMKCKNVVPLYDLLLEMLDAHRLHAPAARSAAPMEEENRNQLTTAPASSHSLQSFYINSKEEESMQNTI
Procedure, shortened: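 Trans-activation of an exogenous chicken ERα–Gal4 chimera read as reporter transcript (RT-PCR, fluorescent labeling, capillary electrophoresis) after 24 h compound exposure of transfected HepG2; medium held 3 nM 6-alpha-fluorotestosterone. Positive-direction fit against DMSO.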

[7] = test system: turtle Estrogen Receptor (ESR1), gene 101933533; test: ATG_trERa_XSP1: Attagene TRANS-FACTORIAL Multi-Species (XSP1) HepG2 Assay for turtle Estrogen Receptor (ESR1) (AID 2283781)
Procedure, shortened: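 Transactivation measured 24 h post-dose as reporter mRNA (RT-PCR, fluorescent capillary electrophoresis) from an NR-Gal4 turtle ER construct in HepG2. Medium included 3 nM 6-alpha-fluorotestosterone; increase over DMSO fitted.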

With `CCCc1ccc(O)cc1` the outcome [1] was “inactive” and the outcome [2] was “inactive”.
In the case of `C=C(C)C(N)=O`, the outcome [1] is reported as “inactive” and the outcome [2] is reported as “inactive”.
With `O=C(OCc1ccccc1)c1ccccc1O` the outcome [1] was “inactive”, the outcome [2] was “inactive” and the AC50 [3] was 94.3 µM (active).
In the case of `CCCC(O)C(CC)CO` (stereo not drawn), the outcome [1] is reported as “inactive”.
With `FC(F)(F)c1ccc(Cl)c(Cl)c1` the outcome [1] was “inactive” and the outcome [3] was “inactive”.
For `CCCCCC1CCC(=O)O1` (stereo not drawn), the outcome [1] was “inactive”, the outcome [2] was “inactive” and the outcome [3] was “inactive”.
For `OCC=Cc1ccccc1`, the outcome [1] was “inactive” and the outcome [2] was “inactive”.
In the case of `CN(C)C(=O)Nc1ccccc1`, the outcome [1] is reported as “inactive” and the outcome [2] is reported as “inactive”.
With `CCC(C)COC(=O)CC(C)C` (stereo not drawn) the outcome [1] was “inactive”.
For `c1ccc(Cc2ccccc2)cc1`, the outcome [1] was “inactive”, the AC50 [2] was 9.27 µM (active) and the outcome [3] was “inactive”.
In the case of `CCCCCCCCCOS(=O)(=O)O`, the outcome [1] is reported as “inactive” and the outcome [2] is reported as “inactive”.
With `CN1CCc2cccc3c2[C@H]1Cc1ccc(O)c(O)c1-3` the AC50 [1] was 11.4 µM (active), the AC50 [2] was 4.25 µM (active) and the AC50 [3] was 7.27 µM (active).
For `CC1=CCC(C(C)C)=CC1`, the outcome [1] was “inactive”.
In the case of `CCCCOCCOCCO`, the outcome [1] is reported as “inactive” and the outcome [2] is reported as “inactive”.
With `CCC(C)(C)C1CCC(OC)CC1` (stereo not drawn) the outcome [1] was “inactive”, the outcome [2] was “inactive” and the outcome [3] was “inactive”.
In the case of `C#C[C@]1(O)CC[C@H]2[C@@H]3CCc4cc(O)ccc4[C@H]3CC[C@@]21C`, the AC50 [4] is reported as 0.000273 µM (active), the outcome [1] is reported as “inactive” and the AC50 [2] is reported as 30.5 µM (active). For the same compound, the outcome [2] was “inactive”, the AC50 [5] was 39.3 pM (active) and the AC50 [6] was 61.7 pM (active). For the same compound, the AC50 [7] was 40.3 pM (active).
With `Cc1cccc(O)c1` the outcome [1] was “inactive” and the outcome [2] was “inactive”.
With `CCCCCCCCCCO[C@@H]1O[C@H](CO)[C@@H](O)[C@H](O)[C@H]1O` the outcome [1] was “inactive”, the outcome [2] was “inactive” and the AC50 [3] was 80.3 µM (active).
In the case of `CCNC(=S)NCC`, the outcome [1] is reported as “inactive” and the outcome [2] is reported as “inactive”.
For `CNC(=C[N+](=O)[O-])NCCSCc1ccc(CN(C)C)o1`, the outcome [1] was “inactive” and the outcome [2] was “inactive”.
